High-throughput results from PubChem BioAssay.
In the library only some 2.4% were active in any assay of this set; here they are far more common.
FEN1 inhibitor: human FEN1 inhibition; P39748; Recombinant FEN1 flap cleavage, fluorescence, 15 min; Potency, µM (doses to about 114 µM), hits mostly inhibitors; 390,000 tested, 0.35% active; note: nearly all actives have a fitted effect of over 65% in size
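Concentration–response screening of FEN1 (10 nM): 15 min compound preincubation at room temperature, reaction started with 50 nM substrate and read at 0 and 15 min. Corrected, normalized data were fitted by a four-parameter Hill equation.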
POLK inh: inhibitors of human DNA polymerase kappa. Q9UBT6. purified Pol kappa, fluorescent DNA synthesis assay, 10 min. Potency, µM (doses to about 107 µM), actives largely listed as inhibitors. 400,000 tested, 0.53% active. AID 588579
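10 nM Pol kappa preincubated 15 min at room temperature with compounds, then reaction started with substrate at 50 nM final. Fluorescence read kinetically at 0 and 10 min; buffer-only wells served as negative control.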
Pol iota inh: DNA polymerase iota (human) inhibition | Pol iota fluorescent replication assay, 10 min | Potency, µM (highest dose often 115 µM), hits mostly inhibitors | 390,000 tested, 1% active | AID 588590
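Fluorescent replication assay read twice, at 0 min and 10 min after adding 50 nM (final) substrate. Enzyme (10 nM) and compounds were first incubated 15 min at room temperature; enzyme-free buffer wells were negative controls.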
POLB inh: inhibitors of human DNA polymerase beta; P06746; Pol beta primer extension/strand displacement, fluorescence kinetic; Potency, µM (series often up to 114 µM), most hits filed as inhibitors; 340,000 tested, 1.3% active; AID 485314
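Homogeneous kinetic assay of primer extension and strand displacement by 10 nM Pol beta, preincubated 15 min at room temperature with compound before 50 nM substrate (final) was added. Read at 0 and 10 min; four-parameter Hill fit.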
Pol eta inh: blocks human DNA polymerase eta activity. Q9Y253. recombinant Pol eta, fluorescent DNA replication assay. Potency, µM (top dose mostly 114 µM), hits mostly inhibitors. 390,000 tested, 1.2% active
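Pol eta at 10 nM preincubated with compounds 15 min at room temperature; reaction started with fluorescent substrate (50 nM final) and read kinetically at 0 and 10 min.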
WRN inhibitor: WRN helicase (human) inhibition; 360,000 tested, 0.46% active; Q14191; Potency, µM (titrated, usually from 114 µM), usual class: inhibitors; WRN helicase unwinding, fluorescent forked duplex, kinetic; note: nearly all actives have a fitted effect of over 55% in size
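Primary qHTS, 1536-well format. 20 nM WRN + compound, 15 min RT; start with 100 nM forked fluorophore/quencher duplex, 2 mM ATP (final); kinetic read ex 525/em 598 nm.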
Large screens that a line does not name were inactive. Calls come from the whole dose curve; as a rule, active = well fitted curve in the direction sought with a large enough effect; inconclusive = small, poorly fitted or top-dose-only effect, or another doubt; inactive = no such curve, though single readings can be large; an effect the other way counts as inactive or inconclusive.

CC(/C=N/NC(=O)Cc1cccn1C)=C\c1ccco1	POLK inh inconclusive, Pol iota inh 45µM, POLB inh inconclusive, Pol eta inh inconclusive
COc1ccc(/C=C2\SC(=O)N(CCc3nnc(N)s3)C2=O)cc1	POLK inh inconclusive, Pol iota inh 20µM, POLB inh inconclusive, Pol eta inh 45µM
O=c1cc(-c2ccccc2)nc2c(-c3ccccc3)c(C(F)(F)F)[nH]n12	POLB inh 79µM, Pol eta inh inconclusive
CCOc1cc(/C=N\NC(=O)Cn2nc([N+](=O)[O-])cc2C)ccc1OCc1cccc2ccccc12	none
Cc1ccc(Cl)cc1NC(=O)CN1C(=O)CCc2ccccc21	none (no result: WRN inhibitor)
O=C(O)/C=C/c1ccc(S(=O)(=O)Nc2ccc(OCc3ccccc3)cc2)cc1	POLB inh inconclusive
COC(=O)c1sc(NC(=S)NC(=O)c2cc(OC)c(OC)c(OC)c2)nc1C	none
CC1(C)CC(=O)C(C(C2=C(O)CC(C)(C)CC2=O)c2cccc(O)c2)C(=O)C1 (centres undefined)	none
COc1ccccc1Nc1nc(-c2cccnc2)cs1	none
O=C(COC(=O)c1ccc([N+](=O)[O-])o1)NC1CCCC1	FEN1 inhibitor inconclusive, Pol iota inh 79µM, Pol eta inh inconclusive (no result: POLB inh)
O=c1c2ccccc2sc2ccc(NCCCN3CCOCC3)cc12	FEN1 inhibitor 45µM, Pol iota inh inconclusive, Pol eta inh inconclusive (no result: POLB inh)
Cc1ccc(CSc2oc(-c3ccco3)nc2S(=O)(=O)c2ccc(Cl)cc2)cc1	none (no result: WRN inhibitor)
O=C(Nc1ccc(-c2nc3cc(NC(=O)c4cccs4)ccc3o2)cc1)c1cccs1	none
CC(C)CN(C(=O)C1CCC1)c1c(N)n(Cc2ccccc2)c(=O)[nH]c1=O	Pol iota inh inconclusive (no result: POLB inh)
O=C(O)c1cccc(S(=O)(=O)Nc2cccc(S(=O)(=O)N3CCCC3)c2)c1	Pol eta inh inconclusive (no result: POLB inh)
CCc1ccc(NC(=O)CC2C(=O)N(c3ccc(Cl)cc3)C(=O)N2C2CCCC2)cc1 (centres undefined)	FEN1 inhibitor 39.8µM, POLK inh inconclusive, Pol iota inh 89.1µM (no result: WRN inhibitor)
CCOC(=O)c1c(-c2ccccc2)oc2ccc(OCC(=O)O)cc12	Pol iota inh inconclusive
CC(C)(C)OC(=O)N1CCCC(C(=O)Nc2ccc(C(=O)N3CCCCC3)cc2)C1 (centres undefined)	none (no result: POLB inh)
COc1cc(NC(=O)c2onc(C)c2Cl)cc(OC)c1OC	none
O=C(N/N=C/c1cc(Br)c(O)c(Br)c1O)c1cccnc1	POLB inh 40µM, Pol eta inh 40µM
COc1ccc(C(=O)CSc2nnc(-c3ccco3)c(-c3ccco3)n2)cc1	FEN1 inhibitor inconclusive, Pol iota inh inconclusive, POLB inh 13µM, Pol eta inh 13µM, WRN inhibitor inconclusive
CCOC(=O)c1cnc2nc(NCc3ccc(OC)c(OC)c3)[nH]n2c1=O	Pol iota inh inconclusive, POLB inh 35µM, Pol eta inh 20µM
Cc1cc(=O)oc2cc(OCC(=O)N/N=C/c3cc([N+](=O)[O-])ccc3O)ccc12	Pol iota inh inconclusive, POLB inh 32µM, Pol eta inh inconclusive
CC(C)c1ccc(/C=C2\CC/C(=C\C=N\N(C)C)C2=O)cc1	none
CSc1nc(=S)cc(C)[nH]1	Pol iota inh inconclusive, WRN inhibitor 40µM
CC(=O)Nc1cccc(-n2cc3c(c2-c2ccccc2Cl)c(=O)n(C)c(=O)n3C)c1	POLK inh 89µM, Pol iota inh inconclusive (no result: WRN inhibitor)
CCCNC1=C(N(C(C)=O)c2cccc(F)c2)C(=O)c2ccccc2C1=O	Pol iota inh 79.4µM
Cc1ccc(S(=O)(=O)N2CCCCC2)cc1C(=O)Nc1ncn[nH]1	POLB inh 25.1µM (no result: FEN1 inhibitor, POLK inh, Pol iota inh, Pol eta inh, WRN inhibitor)
Cc1oc(C(=O)O)cc1CSc1nnc(-c2ccccc2)n1C	Pol iota inh inconclusive, POLB inh inconclusive, Pol eta inh inconclusive
O=C(COC(=O)c1ccc2c(c1Cl)C(=O)c1ccccc1C2=O)NC1CCCCC1	none
COc1cc2c(cc1OC)C1O[C@](c3ccsc3)(C2)Oc2cc(-c3ccccc3)oc(=O)c21	POLB inh 13µM (no result: FEN1 inhibitor, POLK inh, Pol iota inh, Pol eta inh, WRN inhibitor)
C/C(Cl)=C/CN1C(=O)C2C3C=CC(C3)C2C1=O (centres undefined)	none
CCc1c(C#N)sc(C(N)=O)c1CC	none
